Measured values from PubChem BioAssay (NCATS).
Inconclusive results are not listed. Calls of active or inactive are those of the source. Calls follow the shape of the full dose curve.

What follows are compounds tested against Vitamin D3 receptor (Homo sapiens) (UniProt P11473) (assay: qHTS assay for small molecule agonists of vitamin D receptor signaling (AID 588543)). Conditions: HEK293T VDR-UAS-bla, beta-lactamase ratio, 16 h; series mostly up to 76.8 µM.
Vitamin D3 receptor (Homo sapiens), sequence (P11473 whole entry, looked up): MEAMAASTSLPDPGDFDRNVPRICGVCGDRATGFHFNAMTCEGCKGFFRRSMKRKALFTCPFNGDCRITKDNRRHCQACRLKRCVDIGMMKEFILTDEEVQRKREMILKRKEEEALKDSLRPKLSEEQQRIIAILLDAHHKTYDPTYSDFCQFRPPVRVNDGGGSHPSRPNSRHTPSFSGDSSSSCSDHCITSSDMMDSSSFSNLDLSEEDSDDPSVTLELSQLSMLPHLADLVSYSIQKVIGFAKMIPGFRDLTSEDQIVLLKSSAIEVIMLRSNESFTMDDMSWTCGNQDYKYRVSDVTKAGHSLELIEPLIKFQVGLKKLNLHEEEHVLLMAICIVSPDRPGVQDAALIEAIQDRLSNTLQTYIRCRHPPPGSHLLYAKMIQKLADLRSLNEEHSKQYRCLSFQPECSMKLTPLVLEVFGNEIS
Source text: NIH Chemical Genomics Center [NCGC]
U.S. Environmental Protection Agency [EPA]
National Institutes of Environmental Health Sciences [NIEHS]
National Toxicology Program [NTP]
The Vitamin D receptor (VDR) is a member of nuclear hormone receptor superfamily and it plays a critical role in calcium homeostasis and bone metabolism. It plays a role in inducing cell differentiation, inhibiting cell growth and in thrombogenicity. So, VDR that mediates these effects represents a pharmacological target in prevention and treatment of hyperproliferative malignancies, such as cancer and psoriasis, cardiovascular, immunological, inflammatory and renal diseases etc.
NCGC Assay Protocol Summary
Using a beta-lactamase reporter-gene under control of Vitamin D receptor (VDR) response element, a cell-based assay [GeneBLAzer (VDR -UAS-bla assay developed by Invitrogen] was used to measure VDR ligands signaling. GeneBLAzer VDR -UAS-bla HEK293T cells were used with assay medium containing 2% charcoal-stripped FBS. The assay was performed in clear bottom black Greiner 1536-well plates. 1-alpha,25-Dihydroxy vitaminD3 was used as a positive control in the screen. Library compounds were measured for their ability to stimulate the reporter gene activity. Compounds were screened in a titration series in 1536-well format. The fluorescence intensity (405 nm excitation, 460/530 nm emission) was measured using an EnVision plate reader. Data was normalized relative to 1-alpha,25-Dihydroxy vitaminD3 control (50 nM, 100%) and DMSO only wells (basal, 0%). Concentration-response titration points for each compound were fitted to the Hill equation yielding concentrations of half-maximal stimulation (EC50) and maximal response (efficacy) values.
qHTS protocol for VDR beta-lactamase assay in agonist mode
[Step] [Parameter] [Value] [Description]
1. Reagent; 6 uL; 2000 cells/well
2. Incubation; 37 C for 5 hrs
4. Controls (1-alpha,25-Dihydroxy vitaminD3); 23 nL,
- Final concentrations of 50 nM and 15 nM in two columns
5. Incubation; 37 C for 16 hrs
6. Detection reagent; 1 uL of CCF4-dye
7. Incubation; RT for 2 hrs
8. Detection; Fluorescence; Envision plate reader
For C#C[C@]1(O)CC[C@H]2[C@@H]3CCC4=Cc5oncc5C[C@]4(C)[C@H]3CC[C@@]21C, the outcome was “inactive”. CCCN(CCC)S(=O)(=O)c1ccc(C(=O)O)cc1 was tested, and the outcome was “inactive”. In the case of CCCCCCCCCCCCCCCCO, the outcome is reported as “inactive”. In the case of CC1(C)OC[C@@H]2O[C@@]3(C(=O)O)OC(C)(C)O[C@H]3[C@@H]2O1, the outcome is reported as “inactive”. For CCCCCCCC/C=C\CCCCCCCCN, the outcome was “inactive”. For NCCNc1cccc2ccccc12, the outcome was “inactive”. For CCOc1ccc(NC(C)=O)cc1, the outcome was “inactive”. For CC(C)(C)CC(C)(C)c1ccc(O)c(-n2nc3ccccc3n2)c1, the outcome was “inactive”. For CCCCCCCCCCCCCCCC(=O)O, the outcome was “inactive”. For COc1cc([C@H]2Oc3cc([C@H]4Oc5cc(O)cc(O)c5C(=O)[C@@H]4O)ccc3O[C@@H]2CO)ccc1O, the outcome was “inactive”. For COc1ccc(C(Cl)=C(c2ccc(OC)cc2)c2ccc(OC)cc2)cc1, the outcome was “inactive”. With O=C(O)c1ccc(S(=O)(=O)N(Cl)Cl)cc1 the outcome was “inactive”. With CCCCOC(=O)CC(CC(=O)OCCCC)(OC(C)=O)C(=O)OCCCC the outcome was “inactive”. With CCCCCCCCOc1ccc(C(=O)c2ccccc2)c(O)c1 the outcome was “inactive”. NC(=O)c1ccccc1O was tested, and the outcome was “inactive”. With CCOc1ccccc1C(N)=O the outcome was “inactive”. With C=C[C@@]1(C)CC(=O)[C@]2(O)[C@@]3(C)[C@@H](O)CCC(C)(C)[C@@H]3[C@H](O)[C@H](OC(C)=O)[C@@]2(C)O1 the outcome was “inactive”. CCCCCCCCCCCCCC(=O)OC(C)C was tested, and the outcome was “inactive”. Oc1ccc(Cl)cc1Cc1cc(Cl)ccc1O was tested, and the outcome was “inactive”. For CCCCC(CC)COC(=O)c1ccc(N(C)C)cc1 (stereo not given), the outcome was “inactive”.
